# Target: T1, Methionyl-tRNA synthetase, putative (Leishmania donovani (strain BPK282A1)) (UniProt E9BF75)
# T1 sequence (whole entry): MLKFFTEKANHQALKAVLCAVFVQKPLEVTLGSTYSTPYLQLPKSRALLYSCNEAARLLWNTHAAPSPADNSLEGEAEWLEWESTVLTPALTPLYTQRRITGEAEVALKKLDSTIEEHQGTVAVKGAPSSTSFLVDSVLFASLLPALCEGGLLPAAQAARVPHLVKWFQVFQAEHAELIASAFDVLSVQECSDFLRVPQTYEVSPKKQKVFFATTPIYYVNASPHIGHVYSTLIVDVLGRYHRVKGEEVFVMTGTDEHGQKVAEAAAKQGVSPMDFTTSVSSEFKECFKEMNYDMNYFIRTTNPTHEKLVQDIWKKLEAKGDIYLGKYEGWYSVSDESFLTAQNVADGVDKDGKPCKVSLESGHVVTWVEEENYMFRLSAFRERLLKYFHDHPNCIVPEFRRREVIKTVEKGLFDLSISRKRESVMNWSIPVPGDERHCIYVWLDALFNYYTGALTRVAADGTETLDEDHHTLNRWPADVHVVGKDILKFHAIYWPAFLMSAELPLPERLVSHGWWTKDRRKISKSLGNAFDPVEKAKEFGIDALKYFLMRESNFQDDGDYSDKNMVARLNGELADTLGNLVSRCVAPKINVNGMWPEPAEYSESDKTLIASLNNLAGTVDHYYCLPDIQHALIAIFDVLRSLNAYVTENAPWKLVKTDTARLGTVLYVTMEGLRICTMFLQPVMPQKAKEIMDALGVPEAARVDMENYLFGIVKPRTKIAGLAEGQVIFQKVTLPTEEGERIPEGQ
# Assay: Leishmania donovani Methionine tRNA synthetase (LdMetRS):v7. Dose response assay
# Format: functional
# Design: conc 80 nM, time 150 minutes
smiles,measurement,setting,value
CCNc1nc(CN2CCCCC2)nc2scc(-c3ccccc3)c12,PXC50,MAX_EFFECT 17.42424242,< 4
same,PXC50,MAX_EFFECT 18.36734694,< 4
Cc1cc2c(N3CCC(C(N)=O)CC3)nc(-c3cccnc3)nc2s1,PXC50,MAX_EFFECT 10.38251366,< 4
same,PXC50,MAX_EFFECT 13.36898396,< 4
Cc1nc(N2CCCC2)c2c3c(sc2n1)CCCC3,PXC50,MAX_EFFECT 9.895833333,< 4
same,PXC50,MAX_EFFECT 12.71929825,< 4
O=C(NCC1(O)CCC(F)(F)CC1)c1cc(=O)c2cc(F)ccc2o1,PXC50,MAX_EFFECT 1.754385965,< 4
same,PXC50,MAX_EFFECT 9.021113244,< 4
CCc1nc(NCc2ccccn2)c2cc(CC)sc2n1,PXC50,MAX_EFFECT 4.176904177,< 4
same,PXC50,MAX_EFFECT 4.522613065,< 4
O=C(NCC1CCCCN1C(=O)c1cccc2ccccc12)c1ccccc1 (stereo not drawn),PXC50,"BOTTOM 0.770786067, HILLSLOPE 2.128077678, MAX_EFFECT 96.73659674, TOP 102.5562093",4.68
same,PXC50,"BOTTOM 1.426381969, HILLSLOPE 1.713383958, MAX_EFFECT 97.20930233, TOP 108.6916663",4.55
CNC(=O)CN(C)c1nc(-c2cccs2)nc2sc(C)c(C)c12,PXC50,MAX_EFFECT 6.801007557,< 4
same,PXC50,MAX_EFFECT 6.870229008,< 4
Nc1noc2ccc(-c3cnc4ccc(NCC5CCCO5)nn34)cc12 (stereo not drawn),PXC50,MAX_EFFECT 19.33842239,< 4
same,PXC50,MAX_EFFECT 25.0,< 4
Cc1nc(N2CCN(c3ncccn3)CC2)c2c3c(sc2n1)CCC3,PXC50,MAX_EFFECT 14.75409836,< 4
same,PXC50,MAX_EFFECT 18.71657754,< 4
COCc1nc(N(C)CC(=O)N(C)C)c2c(-c3ccccc3)csc2n1,PXC50,MAX_EFFECT 3.778337531,< 4
same,PXC50,MAX_EFFECT 3.816793893,< 4
O=C(NCC1(O)CCCCC1)c1cc(=O)c2cc(F)cc(O)c2o1,PXC50,MAX_EFFECT 3.03030303,< 4
same,PXC50,MAX_EFFECT 5.182341651,< 4
Cn1cc(CN2CCC(F)(F)C3(CCN(c4cccnc4)C3)C2)cn1 (stereo not drawn),PXC50,MAX_EFFECT 3.888888889,< 4
same,PXC50,MAX_EFFECT 8.450704225,< 4
CCc1nc(N2CCN(c3ncccn3)CC2)c2cc(C)sc2n1,PXC50,MAX_EFFECT 13.86666667,< 4
same,PXC50,MAX_EFFECT 15.34391534,< 4
Cc1sc2nc(CN3CCOCC3)nc(NC3CCS(=O)(=O)C3)c2c1C (stereo not drawn),PXC50,MAX_EFFECT 9.625668449,< 4
same,PXC50,MAX_EFFECT 10.38251366,< 4
CCN(CCO)c1nc(-c2ccsc2)nc2sc3c(c12)CCCC3,PXC50,MAX_EFFECT 43.2,< 4
same,PXC50,MAX_EFFECT 48.67724868,< 4
CN(CCO)c1nc(-c2cccs2)nc2sc3c(c12)CCCC3,PXC50,MAX_EFFECT 31.46666667,< 4
same,PXC50,MAX_EFFECT 36.50793651,< 4
Cc1nc(NCc2ccccn2)c2cc(C)sc2n1,PXC50,MAX_EFFECT 3.015075377,< 4
same,PXC50,MAX_EFFECT 6.633906634,< 4
CCc1nc(N2CCCC(C(=O)O)C2)c2c3c(sc2n1)CCC3 (stereo not drawn),PXC50,MAX_EFFECT 18.93939394,< 4
same,PXC50,MAX_EFFECT 20.91836735,< 4
O=c1cc(NCCCNC2CCOc3c(I)cc(Cl)cc32)[nH]c2ccccc12 (stereo not drawn),PXC50,"BOTTOM 0.0, HILLSLOPE 1.492515979, MAX_EFFECT 100.0, TOP 105.2364851",5.24
same,PXC50,"BOTTOM 6.728264836, HILLSLOPE 2.160741468, MAX_EFFECT 100.4651163, TOP 100.3878671",5.22
CCc1nc(N2CCN(c3ccccn3)CC2)c2c3c(sc2n1)CCC3,PXC50,MAX_EFFECT 39.95098039,< 4
same,PXC50,MAX_EFFECT 40.86538462,< 4
Cc1sc2nc(CN3CCOCC3)nc(NC3CC3)c2c1C,PXC50,MAX_EFFECT 8.673469388,< 4
same,PXC50,MAX_EFFECT 8.838383838,< 4
N[C@H](COc1cccc(F)c1Oc1ccc(Cl)cc1)C1CCOCC1,PXC50,MAX_EFFECT 9.316770186,< 4
same,PXC50,MAX_EFFECT 10.44776119,< 4
Cc1nc(NCCN2CCNC2=O)c2ccsc2n1,PXC50,MAX_EFFECT 8.533333333,< 4
same,PXC50,MAX_EFFECT 11.11111111,< 4
Cc1nc(N2CCNC(=O)CC2C)c2c(-c3ccccc3)csc2n1 (stereo not drawn),PXC50,MAX_EFFECT 10.43256997,< 4
same,PXC50,MAX_EFFECT 12.34256927,< 4
CS(=O)(=O)N1CCN(c2ccc3ccc(C(=O)N4CCCCO4)cn23)CC1,PXC50,"BOTTOM 3.408302262, HILLSLOPE 2.699207266, MAX_EFFECT 56.14035088, TOP 100.0",4.33
same,PXC50,"BOTTOM -1.088314762, HILLSLOPE 0.901802249, MAX_EFFECT 54.6875, TOP 100.0",4.49
Cc1sc2nc(CCN)nc(N(CCN(C)C)CC3CCCO3)c2c1C (stereo not drawn),PXC50,MAX_EFFECT 8.838383838,< 4
same,PXC50,MAX_EFFECT 10.20408163,< 4
Nc1noc2ccc(-c3cnc4ccc(NCC5CC5)nn34)cc12,PXC50,MAX_EFFECT 32.56997455,< 4
same,PXC50,MAX_EFFECT 37.71929825,< 4
Cc1noc(CCNC(=O)c2ccc3ccc(N4CCN(S(C)(=O)=O)CC4)n3c2)n1,PXC50,"BOTTOM 5.724020306, HILLSLOPE 2.592848239, MAX_EFFECT 58.13528336, TOP 58.43223286",4.74
same,PXC50,"BOTTOM -1.848364429, HILLSLOPE 1.849781613, MAX_EFFECT 52.63157895, TOP 54.86189083",4.91
FC1(F)CCN(Cc2ccccn2)CC12CCN(c1ncccn1)C2 (stereo not drawn),PXC50,MAX_EFFECT 3.628117914,< 4
same,PXC50,MAX_EFFECT 16.82242991,< 4
